# Source: PubChem BioAssay AID431 (Sanford-Burnham Center for Chemical Genomics, 2006)
# Among all 63,000 compounds or so, about 1,100 (1.7%) were called active.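 How the source made its calls: active means compounds whose percent cytotoxicity in the single-dose primary screen, scaled between solvent and toxic-drug controls, exceeds 50; inactive means the rest.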 The sample as a whole holds a higher share of actives than the screen did. Measured potencies and affinities stand elsewhere.
# Test: cytotoxicity in KRAS-transformed pancreatic duct cells, primary screen, cell-based, fluorescence, HTS (AID 431);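 further: 0% = DMSO solvent wells and 100% = doxorubicin-treated wells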
# Settings: HPDE-C7K KRASV12 cells, Alamar Blue viability, 48 h; at 10 µM; hits give high values
row,Compound,cytotoxicity
1,O=C(Nc1ccc(OC(=O)c2ccco2)cc1)c1ccco1,-0.1% (inactive)
2,Cc1ccc(SCc2cc(=O)[nH]c(N3CCN(Cc4ccc5c(c4)OCO5)CC3)n2)cc1,0.2% (inactive)
3,CN(Cc1ccccc1)C(=O)CCCn1c(=O)[nH]c2cc(Cl)ccc2c1=O,-8.5% (inactive)
4,COc1cc(C(=O)N2CCN(c3cc(Cl)ccc3Cl)CC2)cc(OC)c1OC,65.3% (active)
5,COc1ccc(N2CSC3=C(C#N)C(c4ccc(OC)c(OC)c4)CC(=O)N3C2)c(OC)c1 (stereo not given),-12% (inactive)
6,Cc1cc(C)nc(SCc2nnc(SCC(=O)N3CCCc4ccccc43)n2C)n1,9.2% (inactive)
7,O=C1C(C=NCCCn2ccnc2)=C(O)c2ccccc21,1% (inactive)
8,COc1ccc(CCNc2nc(-c3sc(N)nc3C)cs2)cc1OC,16.4% (inactive)
9,Cn1c(=O)c2c(nc(SCC(=O)O)n2Cc2cccc(C(F)(F)F)c2)n(C)c1=O,-7.6% (inactive)
10,N#CC1=C2SCN(c3ccc(F)cc3)CN2C(=O)CC1c1cccc(F)c1 (stereo not given),1.2% (inactive)
11,N#Cc1c(/N=C/N2CCCC2)oc(-c2ccccc2)c1-c1ccccc1,15.9% (inactive)
12,CCCC(=O)Nc1ccccc1NC(=O)CN(C)S(=O)(=O)c1ccccc1,-1.8% (inactive)
13,Cc1cc(-c2ccccc2)c(C#N)c(N)n1,12.6% (inactive)
14,COc1cccc(-c2nc(NC(C)C)c3ccccc3n2)c1O,42.1% (inactive)
15,C=CCOC(=O)C1=C(C)NC(C)=C(C(=O)OCC=C)C1c1ccc(O)cc1,1.1% (inactive)
16,Cc1cccc(-n2c(SCC(=O)Nc3ccc4c(c3)OCO4)nnc2-c2ccoc2C)c1,53.6% (active)
17,Cc1ccc2c(c1)c1ncnc(N3CCOCC3)c1n2C,-7.1% (inactive)
18,O=C(O)c1[nH]c2ccc(Cl)cc2c1CC(=O)N1CCN(c2ccccc2)CC1,8% (inactive)
19,CS(=O)(=O)c1ccc2nc(NC(=O)CC3CCCC3)sc2c1,-9% (inactive)
20,Cc1nc(SCc2c(F)cccc2Cl)c2c(=O)n(C)c(=O)n(C)c2n1,-12.8% (inactive)
21,CC(=O)O[C@]1(C(C)=O)CC[C@H]2[C@@H]3C=C(Cl)C4=CC(=O)CC[C@]4(C)[C@H]3CC[C@@]21C,76.4% (active)
22,O=C(c1ccc(Cn2cc(Cl)cn2)o1)N1CCN(Cc2ccc3c(c2)OCO3)CC1,12% (inactive)
23,CC(C)N(C(=O)CSc1nnnn1C1CCCC1)C(C)C,-9.6% (inactive)
24,CN(C)c1ccc(-c2nn3c(-c4cccnc4)nnc3s2)cc1,-11.9% (inactive)
25,CCOC(=O)C(C)Oc1cccc2c(=O)n(CC(=O)NCc3ccc4c(c3)OCO4)ccc12 (stereo not given),38.8% (inactive)

row,Compound,cytotoxicity
1,COc1cccc(C=NCCNC(=O)c2nonc2N)c1O,-2.1% (inactive)
2,CCOC(=O)CC1=C(C(=O)OCC)C(c2ccc(OC)c(OC)c2)C(C#N)=C(N)O1 (stereo not given),5.7% (inactive)
3,COc1ccccc1NC(=O)CN1CCC(n2nnc3cc(F)ccc32)CC1,-3.1% (inactive)
4,CCC(C)(C)NC(=O)C(c1cccn1C)N(C(=O)Cn1nnc2ccccc21)c1ccc(OC)cc1 (stereo not given),41.6% (inactive)
5,Cc1csc(NC(=O)c2nc(-c3ccccc3)n(-c3ccccc3)n2)n1,-19.1% (inactive)
6,Cc1ccc(-c2noc(CN(C(=O)CCN3C(=O)c4ccccc4C3=O)C(C)C)n2)cc1,-8.2% (inactive)
7,CCOC(=O)c1c(-c2cccs2)csc1NC(=O)CCCC(=O)O,25.9% (inactive)
8,CCOc1cc(N2CCOCC2)c(OCC)cc1NC(=O)CN1CCc2ccccc2C1,9.3% (inactive)
9,CCOC(=O)CSC1=C(C#N)C(c2ccc(C)s2)CC(=O)N1 (stereo not given),49.2% (inactive)
10,COc1c(C)cc(Br)cc1C(=O)Nc1ccc(N2CCN(S(C)(=O)=O)CC2)cc1,1.2% (inactive)
11,O=C(Nc1ccc(-c2nc3ncccc3o2)cc1)c1ccco1,-8.5% (inactive)
12,CC1CCCN(S(=O)(=O)c2ccc(C(=O)Nc3nnc(-c4ccccc4Cl)o3)cc2)C1 (stereo not given),63.8% (active)
13,CCOC(=O)c1c(C)oc2c1c(C=NCC1CCCO1)c(O)c1ccccc12 (stereo not given),-16.3% (inactive)
14,CC(=O)Oc1ccc(N2C(=O)CCC2=O)cc1,-3.8% (inactive)
15,CCOC(=O)c1c(NC(=O)CSc2nc3c(c(=O)n(C)c(=O)n3C)n2C(C)C)sc(C)c1C,77.5% (active)
16,Cc1cccn2c(=O)c3cc(C(=O)N4CCN(c5ccccc5)CC4)n(C)c3nc12,-5.9% (inactive)
17,O=C1CCN(Cc2nnnn2CC2CCCO2)c2ccccc2N1 (stereo not given),-13.4% (inactive)
18,COC(=O)C1=CN(CC2CCCO2)C=C(C(=O)OC)C1c1cc(OC)c(OC)c(OC)c1 (stereo not given),9.3% (inactive)
19,Clc1ccc(-c2nnc(-c3ccc(Br)o3)o2)c(Cl)c1,19.1% (inactive)
20,COC(=O)c1nnn(-c2nc(N3CCCCC3)nc(N3CCCCC3)n2)c1C,-3.1% (inactive)
21,COc1ccccc1CNC(=O)c1ccc(CNc2c(N3CCCC3)c(=O)c2=O)cc1,4.2% (inactive)
22,O=c1[nH]c2ccc(Cl)cc2c(-c2ccccc2)c1N1CCOCC1,12.4% (inactive)
23,Cc1[nH]c2ccccc2c1NC(=O)CN1CCN(c2cccc(C(F)(F)F)c2)CC1,70% (active)
24,CN1CCCN(C(c2ccccc2)c2ccc(Cl)cc2)CC1 (stereo not given),51% (active)
25,CCN(Cc1ccccc1)S(=O)(=O)c1ccc(C(=O)Nc2nnc(-c3ccccc3OC)o2)cc1,37.9% (inactive)

row,Compound,cytotoxicity
1,O=C(Nc1ccc(CN2CCCCC2)cc1)c1ccc(Br)o1,-24.8% (inactive)
2,O=C(CC1Nc2ccccc2NC1=O)Nc1ccccc1 (stereo not given),-3.2% (inactive)
3,O=C1c2ccccc2NC(c2ccco2)N1O (stereo not given),9.4% (inactive)
4,COc1cc(-c2nnc(COc3ccc4cc(Br)ccc4c3)o2)cc(OC)c1OC,75.7% (active)
5,COc1ccc(Cl)c(S(=O)(=O)N2CCCC2)c1,-3.5% (inactive)
6,O=C(OC(C(=O)NCC1CCCO1)c1ccccc1F)c1ccco1 (stereo not given),8.7% (inactive)
7,CN1CC2(Cc3c1ccc1ccccc31)C(=O)OC(C)(C)OC2=O,64.4% (active)
8,COc1ccc(-c2ccc(SCC(=O)N3CCOCC3)nn2)cc1,-3.5% (inactive)
9,COc1ccc(NS(=O)(=O)c2cc(OC)ccc2NC(=O)c2cc(C)oc2C)cc1,48.5% (inactive)
10,CCCC(c1nnnn1CC1CCCO1)N1CCN(c2cc(Cl)ccc2C)CC1 (stereo not given),61.1% (active)
11,CCN(CC)C(=O)CSC1=C(C#N)C(c2ccco2)C(C(=O)OCCOC)=C(C)N1 (stereo not given),-15.8% (inactive)
12,CC(=O)c1c(C)[nH]c(C(=O)OCC(=O)Nc2cc(C(F)(F)F)ccc2N2CCOCC2)c1C,14.5% (inactive)
13,CCOC(=O)c1csc(NC(=O)c2ccccc2)n1,-0.2% (inactive)
14,N#Cc1nc(-c2ccc(OCc3ccc(Cl)cc3)cc2)oc1N1CCOCC1,-19.7% (inactive)
15,COc1ccc(NC(=O)CN2CCN(S(=O)(=O)c3ccc(C(C)C)cc3)CC2)cc1OC,-1.5% (inactive)
16,CCOc1cccc(-n2nnnc2-c2ccc(OC)cc2)c1,52.1% (active)
17,O=C(NCc1ccco1)c1sc(=S)n2c1[nH]c(=O)c1ccccc12,81.4% (active)
18,COc1ccc2c(c1)Cc1sc(NC(=O)c3cccs3)nc1-2,-6.8% (inactive)
19,O=c1oc2cc(O)ccc2c2oc3cc(O)ccc3c12,41% (inactive)
20,O=C(Nc1ccc(N2CCOCC2)cc1)Nc1ccc2nc(-c3ccco3)c(-c3ccco3)nc2c1,80.3% (active)
21,CCN(Cc1ccccc1)Cc1c(F)cccc1F,-14.3% (inactive)
22,CCOC(=O)CCCCNCc1ccccc1,-6.1% (inactive)
23,CS(=O)(=O)NCCCc1ccccc1,-3.7% (inactive)
24,Oc1ccc(CNc2ccccc2F)c2cccnc12,5.5% (inactive)
25,Cn1c(NCC(O)c2ccccc2)nc2c1c(=O)n(Cc1ccc(Cl)c(Cl)c1)c(=O)n2C (stereo not given),64.7% (active)

row,Compound,cytotoxicity
1,CC(=O)Nc1nonc1NC(C)=O,-9.1% (inactive)
2,CCN(CC)c1ccc2cc(C(=O)Nc3ccccn3)c(=O)oc2c1,18.9% (inactive)
3,CCCc1nnc(NC(=O)c2c(O)c3cccc4c3n(c2=O)CC4)s1,43.6% (inactive)
4,O=C1CC(c2cccs2)c2cc3c(cc2N1)OCCO3 (stereo not given),2.9% (inactive)
5,CCOC(=O)c1[nH]c2c(c1C)C(=O)CC(c1ccc(OCC)c(OC)c1)C2 (stereo not given),-1.2% (inactive)
6,COc1ccc(CCNC(=O)C2CCN(S(=O)(=O)c3cc(OC)ccc3OC)CC2)cc1,2.3% (inactive)
7,CCC(CC)C(=O)Nc1cccc(C(=O)NCc2ccco2)c1,-2.1% (inactive)
8,Cn1nc(-c2ccc(Cl)cc2)c2cc(C(=O)NCCCN3CCCC3)sc21,54.3% (active)
9,COC(=O)c1sccc1NC(=O)CN1CCN(c2ccc(F)cc2)CC1,10.5% (inactive)
10,Cc1[nH]c(-c2ccco2)nc1C(=O)O,1.6% (inactive)
11,CCc1nc(OCCN(C)C)c2oc3ccccc3c2n1,-2.7% (inactive)
12,CCN(C(=O)c1ccc(C(C)(C)C)cc1)c1nnc(Cn2nnc3ccccc32)s1,88.4% (active)
13,Cc1ccc(S(=O)(=O)c2c(C)nn(C(C)(C)C)c2OC(=O)c2ccco2)cc1,5.7% (inactive)
14,CN(CCc1ccccn1)C(=O)CCNC(=O)Cn1cnc2ccccc2c1=O,-9.4% (inactive)
15,CN1CCN(c2nc(-c3ccccc3)c3cc(Cl)ccc3n2)CC1,29.7% (inactive)
16,CS(=O)(=O)N1CCN(c2nc(-c3ccccc3)cs2)CC1,11.2% (inactive)
17,COc1ccc(OC)c(C2C(C#N)=C(N)Oc3cc(N)ccc32)c1 (stereo not given),9.4% (inactive)
18,CCc1ncc(C(O)c2cccc(OC)c2OC)n1C (stereo not given),6.9% (inactive)
19,COc1ccc2c(c1)OC(O)(C(F)(F)F)CC2=O (stereo not given),-1.5% (inactive)
20,CCOc1ccc2[nH]c(=O)c(CN(Cc3ccco3)C(=O)c3cccc(F)c3)cc2c1,82% (active)
21,CCOc1cccc(OCCOCCN2CCCC2)c1,-6.3% (inactive)
22,CCOC(=O)c1sc(NC(=O)c2ccc(CC)s2)nc1C,4.6% (inactive)
23,N/C(=N\c1nc2c(c(=O)[nH]1)CCCC2)Nc1ccccc1,12.1% (inactive)
24,COCc1cc(=O)[nH]c(Nc2nc3ccc(C)cc3o2)n1,50.7% (active)
25,CCOC(=O)c1cnn2c(C)cc(-c3ccc(F)cc3)nc12,-18.9% (inactive)
